According to PubChem BioAssay AID463195 (Sanford-Burnham Center for Chemical Genomics, 2010):
In all, about 330,000 compounds went through this assay and about 4,600 (1.4%) were called active. Many of the other results were omitted from the sample, so actives are more common in it than they were. Unmarked numbers belong to inactive results.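 How the source made its calls: active means inhibition of 40% or more at the single tested concentration; inactive means the rest.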

test: growth inhibitors of isogenic TIM10 control yeast, primary screen, counter-screen for tim10-1 yeast inhibitor project, luminescence, uHTS (AID 463195);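 further: wild-type TIM10 isogenic control strain grown at permissive 25 °C; 0% = DMSO yeast wells and 100% = minimal medium wells without yeast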; conditions: S. cerevisiae TIM10 strain growth, BacTiter-Glo luminescence, 24 h; at 10 µM; active compounds read high

Row | SMILES | inhibition
1 | O=C(CCNS(=O)(=O)c1ccc(Br)cc1)NCC1CCCO1 (centres undefined) | -3.43%
2 | CC(C)Oc1ccc(S(=O)(=O)N2CCOCC2)cc1NC(=O)C1CCCC1 | 3%
3 | C=CCn1c(Cn2nnc3ccccc32)nnc1SCC(=O)N/N=C/c1cc(Br)cc(OC)c1O | -12.4%
4 | CCCCc1cc2c(s1)CCCC/C2=N/O | 22.6%
5 | CCC1(CC)NC(=O)N(Cc2nc3ccccc3s2)C1=O | 0.882%
6 | COc1ccc2c(CN3CCN(S(=O)(=O)c4cccs4)CC3)cc(=O)oc2c1 | 52.4% (active)
7 | Cc1cccc(-n2c(C)cc(/C=N/NC(N)=S)c2C)c1 | -24.1%
8 | Cc1nc2sc(C(=O)c3ccccc3)c(N)c2c2c1CCCC2 | 41.5% (active)
9 | O=S(=O)(c1ccccc1)N1CCc2ccccc21 | 2.66%
10 | Cc1onc(C(=O)Nc2ccc3c(c2)OCO3)c1[N+](=O)[O-] | -7.9%
11 | Cc1cc(CNC(=O)c2cccc([N+](=O)[O-])c2)c2ccccc2n1 | 8.64%
12 | CCOC(=O)N1CCC(N2Cc3cccc(C(=O)Nc4c(C)cccc4CC)c3C2=O)CC1 | 15.7%
13 | CC(Sc1nnc2c(n1)C1CCC2(C)C1(C)C)C(=O)Nc1ccccc1 (centres undefined) | 14.6%
14 | COc1ccc(N2C(=O)NC(NS(=O)(=O)c3ccc(Cl)cc3)(C(F)(F)F)C2=O)cc1 (centres undefined) | 5.54%
15 | COc1ccc(Cl)cc1NC(=O)CN(C)CC(=O)Nc1ccc2c(c1)OCO2 | -6.17%
16 | CCn1c(C)cc(=O)cc1-c1ccc(Cl)cc1 | -2.03%
17 | Oc1c(Cl)cc(Cl)cc1/C=N/c1ncn[nH]1 | 23.9%
18 | O=C(CCNC(=O)c1ccc(Br)cc1)NCCCc1ccccc1 | -4.58%
19 | O=C1C2C3C=CC(C4CC34)C2C(=O)N1c1nccs1 (centres undefined) | -2.66%
20 | CC(C)Oc1c(Br)cc(Br)cc1/C=N/NC(N)=S | 51.7% (active)

Row | SMILES | inhibition
21 | CN1CCN(S(=O)(=O)c2cccc(C(=O)Nc3sccc3C#N)c2)CC1 | -3.26%
22 | COCCCN1C(=O)c2ccc(C(=O)OCC(=O)NCc3ccccc3OC)cc2C1=O | 2.82%
23 | CN(c1ccc(OCC(=O)NC2=NCCS2)cc1)S(=O)(=O)c1ccc(F)cc1 | -18.2%
24 | CCC(C)(C)n1nnnc1CN1CCN(c2nc3ccc(C)cc3cc2C#N)CC1 | 41.5% (active)
25 | O=C(CCCN1CCc2[nH]c3ccc(F)cc3c2C1)c1ccc(F)cc1 | 14.8%
26 | COc1ccccc1CNC(=O)CCCNS(=O)(=O)c1cccc2nsnc12 | 0.215%
27 | COc1ccccc1N1CCN(C(=O)C2Cc3ccccc3CN2C(=O)c2ccco2)CC1 (centres undefined) | 22%
28 | COC(C[C@@H]1O[C@@H]1C(=O)[C@H](C)OCc1ccccc1)OC | -11%
29 | O=C(Nc1cccc(S(=O)(=O)N2CCCCC2)c1)c1cncc(Br)c1 | 8.29%
30 | CCOc1c(OC)cccc1C(=O)NCC1(c2ccccc2)CCCC1 | 27.6%
31 | CCc1ccc2c(c1)C1(NN=C(c3ccccc3)S1)C(=O)N2 (centres undefined) | 41.4% (active)
32 | C=C1C2C[C@H](O)C(C)(C)[C@@]2(O)[C@H](O)C[C@]23C[C@@](C)(O)[C@H](CC[C@H]12)[C@H]3O (some centres undefined) | -10.5%
33 | Cc1nn(Cc2ccc(F)cc2)c(C)c1NC(=O)c1cccnc1Cl | -10.4%
34 | CCNC(=S)N(CCc1c(C)[nH]c2ccc(C)cc12)Cc1ccco1 | 41.2% (active)
35 | CSc1ccccc1NC(=O)c1cc(C2CC2)on1 | 7.03%
36 | COc1cc(/C=C/CO)cc(OC)c1O[C@@H]1O[C@H](CO)[C@@H](O)[C@H](O)[C@H]1O | -4.81%
37 | CC(=O)Cc1nsc(NC(=O)c2ccc(COc3ccc(C)cc3)o2)n1 | 20.8%
38 | NS(=O)(=O)c1ccc(NC(=S)NC(=O)c2cccc(Br)c2)cc1 | 19.3%
39 | Cn1c(-c2sccc2OCc2cccc(C(F)(F)F)c2)n[nH]c1=S | 42.2% (active)
40 | CCOc1ccc(N2C(=O)Nc3ccccc3C2(O)C(=O)NCc2ccco2)cc1 (centres undefined) | -6.83%

Row | SMILES | inhibition
41 | O=C(CN1CCN(c2nc(-c3ccccc3)cs2)CC1)NCc1ccc2c(c1)OCO2 | 18.3%
42 | CC(C)(C)OC(=O)C[C@@H]1C/C=C\C[C@@H](CC(=O)NCCO)C(=O)N[C@H](Cc2c[nH]c3ccccc23)COC1=O | -3.29%
43 | Cc1cccc(C)c1NC(=O)CSc1nnc(-c2ccccc2)n1Cc1ccc2c(c1)OCO2 | -0.243%
44 | O=C(OCC(=O)c1cccs1)c1ccc([N+](=O)[O-])o1 | 14.1%
45 | Cc1ccc(CCN2CC(C(=O)O)CC2=O)cc1 (centres undefined) | -9.17%
46 | Cc1nnc(-c2ccc(Oc3ccc(C)c(C)c3)c([N+](=O)[O-])c2)o1 | 17.1%
47 | O=C1c2ccccc2S(=O)(=O)N1CC(O)Cn1c2ccccc2c2ccccc21 (centres undefined) | 79.5% (active)
48 | COc1cccc(NC(=O)CSc2nccn(-c3ccc4c(c3)OCCO4)c2=O)c1 | 44.8% (active)
49 | Cc1cccc(-c2nc3ccc(C(=O)NCCN4CCN(C)CC4)cc3nc2-c2cccc(C)c2)c1 | 11.7%
50 | O=C1/C(=C/c2cccs2)CCC1C1CCCC1 (centres undefined) | -11.5%
51 | COC(C[C@@H]1O[C@@H]1C(=O)[C@@H](C)OCc1ccccc1)OC | 3.69%
52 | Cc1cccc(NC(=S)NC23CN4CN(CN(C4)C2)C3)c1 | -11.6%
53 | O=C(O)CC1(CC(=O)Nc2cccc(C(F)(F)F)c2)CCCC1 | -9.42%
54 | Cc1ccc(N2C(=O)C3C4C=CC(CC4)C3C2=O)cc1Br (centres undefined) | 0.46%
55 | COc1ccc(N2C(=O)C3C(C2=O)C(C(=O)c2ccccc2)N2CCCC32)cc1 (centres undefined) | 7.93%
56 | CC(=O)Nc1ccccc1OC(=O)N1CCOCC1 | -16.6%
57 | O=C(c1ccccn1)c1ncc(C(F)(F)F)cc1Cl | -12.3%
58 | CCN(CC)CCN(C(=O)c1ccc(S(=O)(=O)N2CCOCC2)cc1)c1nc2cc3c(cc2s1)OCCO3 | 41% (active)
59 | COc1cccc(NC(C)=[N+](C)CCNS(=O)(=O)c2ccc(Cl)cc2)c1 | -4.11%
